# Measured values published in PubChem BioAssay.
# Active and inactive are the calls of the source.
# Key:
# [1] = tested on: Plasmodium falciparum Sir2 (PF13_0152, Sir2A); experiment: pfSir2 binders on small-molecule microarrays, primary screen, biochemical, small-molecule microarray, 635 nm fluorescence (AID 1098); conditions: small-molecule microarray binding, fluorescence 635 nm; higher = more signal;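 further: score merges spot fluorescence intensity with its signal-to-noise ratio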
# [2] = small-molecule microarray binders of probe aDKK1, primary screen, biochemical, biotinylated probe, 635/667 nm fluorescence (AID 1099); conditions: higher = more signal;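 further: score merges 667nm spot fluorescence with signal to noise across triplicate slides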
# [3] = small-molecule microarray binders of probe aCHRDL2, primary screen, biochemical, biotinylated probe, 635/667 nm fluorescence (AID 1100); conditions: higher = more signal
# [4] = splicing luciferase reporter signal modulators, primary screen, spliceosome inhibition project, cell-based, HEK293, splice +/- reporter (AID 1101); conditions: luminescence, 24 h, higher = more signal, called active from +8 up or from −8 down;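 further: HEK293 cells carrying a splicing-competent luciferase reporter gene; test concentration not given here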
# [5] = biological target: Fibroblast growth factor 10 (Homo sapiens) (UniProt O15520); experiment: FGF10 binders on small-molecule microarrays, primary screen, biochemical, small-molecule microarray, 635 nm fluorescence (AID 1102); conditions: FGF10 binding, fluorescence 635 nm, higher = more signal
# [6] = tested on: glycogen synthase kinase-3 (GSK3A per assay name; protocol says GSK3B); experiment: GSK3 binders on small-molecule microarrays, primary screen, biochemical, small-molecule microarray, 635 nm fluorescence, GSK3A (AID 1103); conditions: small-molecule microarray binding, fluorescence 635 nm; higher = more signal; further: the record names both GSK3A and GSK3B
# [7] = biological target: Epidermal growth factor receptor (Homo sapiens) (UniProt P00533); experiment: EGFR binders on small-molecule microarrays, primary screen, biochemical, small-molecule microarray, 635 nm fluorescence (AID 1104); conditions: EGFR binding, higher = more signal;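 further: score merges 667 nm emission intensity with spot signal to noise over triplicate slides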
# [8] = biological target: Follistatin-related protein 3 (Homo sapiens) (UniProt O95633); experiment: FSTL3 binders on small-molecule microarrays, primary screen, biochemical, small-molecule microarray, 635 nm fluorescence (AID 1105); conditions: FSTL3 binding, higher = more signal;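 further: score merges emission near 667 nm and signal to noise per printed spot across three slides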
# [9] = biological target: Dickkopf-related protein 1 (Homo sapiens) (UniProt O94907); experiment: DKK1 binders on small-molecule microarrays, primary screen, biochemical, small-molecule microarray, 635 nm fluorescence scan (AID 1106); conditions: DKK1 binding, higher = more signal;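 further: score merges emission near 667 nm with signal to noise over three replicate slides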
# [10] = tested on: Inhibin beta A chain (activin A); experiment: INHBA (activin A) binders on microarrays, primary screen, biochemical, small-molecule microarray, 635 nm fluorescence scan (AID 1107); conditions: small-molecule microarray binding, higher = more signal;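 further: mouse activin A protein probed at 4.33 µg/mL on printed slides; score merges bound-protein fluorescence near 667 nm with spot signal-to-noise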
# [11] = tested on: Human papillomavirus type 1a protein E7 (residues 44-93); experiment: HPV1a E7 fragment binders on microarrays, primary screen, biochemical, small-molecule microarray, residues 44-93, 635 nm fluorescence (AID 1108); conditions: small-molecule microarray binding, fluorescence 635 nm; higher = more signal;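 further: E7 fragment applied at 1 µg/mL in TBST for 1 h at 4 C; score combines spot fluorescence with its signal to noise ratio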
# [12] = modulators of HCV replicon luciferase signal, primary screen, HCV replication inhibitor project, Huh7 cells, luciferase reporter (AID 1109); conditions: 48 h, higher = more signal;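 further: huh7 hepatoma cells harbouring a luciferase neomycin HCV replicon reporter; luciferase luminescence as measure of HCV replicon replication; test concentration not given here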
# [13] = biological target: Left-right determination factor 2 (Homo sapiens) (UniProt O00292); experiment: LEFTY2 binders on small-molecule microarrays, primary screen, biochemical, small-molecule microarray, 635 nm fluorescence scan (AID 1110); conditions: LEFTY2 binding, higher = more signal
# [14] = biological target: Calmodulin-1 (Homo sapiens) (UniProt P0DP23); experiment: CALM1 binders on microarrays, EGTA buffer, profiling panel, biochemical, small-molecule microarray, Cy5-labelled CALM1 (AID 1111); conditions: Cy5-CALM1 binding fluorescence, higher = more signal;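 further: labelled calmodulin applied in Tris saline Tween buffer holding calcium plus EGTA and DTT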
# [15] = biological target: Calmodulin-1 (Homo sapiens) (UniProt P0DP23); experiment: calcium-bound CALM1 binders on microarrays, profiling panel, artefact control for SMM control-protein annotation, biochemical, small-molecule microarray, Cy5-labelled CALM1, plus calcium (AID 1112); conditions: Cy5-CALM1 binding fluorescence, higher = more signal;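 further: score merges spot fluorescence with signal to noise from triplicate slides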
# [16] = small-molecule microarray binders of probe aWnt5a, primary screen, biochemical, biotinylated probe, 635/667 nm fluorescence (AID 1113); conditions: higher = more signal;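 further: score merges 667 nm fluorescence intensity with signal-to-noise per printed feature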
# [17] = small-molecule microarray binders of probe aShh, primary screen, biochemical, biotinylated probe, 635/667 nm fluorescence (AID 1114); conditions: higher = more signal;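 further: probe is biotin-labelled aShh protein from a stem cell growth factor screen; measures binding of labelled protein to compounds printed on the slide; score merges feature fluorescence at 667 nm with signal-to-noise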
# [18] = small-molecule microarray binders of probe aNog, primary screen, biochemical, biotinylated probe, 635/667 nm fluorescence (AID 1115); conditions: higher = more signal;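 further: probe is biotinylated aNog protein used at 0.15 µg/mL for 1 h at 4 C; z-score combines 667 nm fluorescence of each spot with its signal to noise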
# [19] = biological target: Torsin-1A-interacting protein 1 (Homo sapiens) (UniProt Q5JTV8); experiment: LAP1 binders from COS7 cell lysate, primary screen, small-molecule microarray, 635/667 nm fluorescence (AID 1116); conditions: COS7-hLAP1 lysate binding, 635 nm fluorescence, higher = more signal
# [20] = biological target: Alpha-bungarotoxin (Bungarus multicinctus) (UniProt P60615); experiment: alpha-bungarotoxin binders on microarray, profiling panel, artefact control for SMM control protein annotation, biochemical, small-molecule microarray, Alexa647 label, 635/667 nm fluorescence (AID 1117); conditions: alpha-BTX-A647 binding fluorescence, higher = more signal
# Alpha-bungarotoxin (Bungarus multicinctus), sequence (P60615 whole entry, looked up): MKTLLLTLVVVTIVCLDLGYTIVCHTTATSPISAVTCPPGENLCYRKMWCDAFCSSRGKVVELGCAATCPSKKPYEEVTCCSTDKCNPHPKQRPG
# Fibroblast growth factor 10 (Homo sapiens), sequence (O15520 whole entry, looked up): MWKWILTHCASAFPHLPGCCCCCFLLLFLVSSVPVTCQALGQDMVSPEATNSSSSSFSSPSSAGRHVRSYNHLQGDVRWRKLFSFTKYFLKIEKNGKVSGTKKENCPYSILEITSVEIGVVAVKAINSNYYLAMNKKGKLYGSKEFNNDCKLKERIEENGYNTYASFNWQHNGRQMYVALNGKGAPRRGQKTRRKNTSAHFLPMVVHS
# Left-right determination factor 2 (Homo sapiens), sequence (O00292 whole entry, looked up): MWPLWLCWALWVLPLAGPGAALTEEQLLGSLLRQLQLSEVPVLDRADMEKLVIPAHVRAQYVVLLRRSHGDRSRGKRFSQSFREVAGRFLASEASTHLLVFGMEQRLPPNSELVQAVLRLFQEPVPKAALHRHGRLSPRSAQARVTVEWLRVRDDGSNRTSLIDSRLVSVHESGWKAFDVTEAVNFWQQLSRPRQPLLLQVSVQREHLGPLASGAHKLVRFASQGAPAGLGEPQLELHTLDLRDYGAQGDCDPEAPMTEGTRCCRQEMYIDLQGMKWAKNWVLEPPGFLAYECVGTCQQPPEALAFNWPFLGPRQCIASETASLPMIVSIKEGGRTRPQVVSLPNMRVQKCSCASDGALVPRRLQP
# Epidermal growth factor receptor (Homo sapiens), sequence (P00533 whole entry, looked up): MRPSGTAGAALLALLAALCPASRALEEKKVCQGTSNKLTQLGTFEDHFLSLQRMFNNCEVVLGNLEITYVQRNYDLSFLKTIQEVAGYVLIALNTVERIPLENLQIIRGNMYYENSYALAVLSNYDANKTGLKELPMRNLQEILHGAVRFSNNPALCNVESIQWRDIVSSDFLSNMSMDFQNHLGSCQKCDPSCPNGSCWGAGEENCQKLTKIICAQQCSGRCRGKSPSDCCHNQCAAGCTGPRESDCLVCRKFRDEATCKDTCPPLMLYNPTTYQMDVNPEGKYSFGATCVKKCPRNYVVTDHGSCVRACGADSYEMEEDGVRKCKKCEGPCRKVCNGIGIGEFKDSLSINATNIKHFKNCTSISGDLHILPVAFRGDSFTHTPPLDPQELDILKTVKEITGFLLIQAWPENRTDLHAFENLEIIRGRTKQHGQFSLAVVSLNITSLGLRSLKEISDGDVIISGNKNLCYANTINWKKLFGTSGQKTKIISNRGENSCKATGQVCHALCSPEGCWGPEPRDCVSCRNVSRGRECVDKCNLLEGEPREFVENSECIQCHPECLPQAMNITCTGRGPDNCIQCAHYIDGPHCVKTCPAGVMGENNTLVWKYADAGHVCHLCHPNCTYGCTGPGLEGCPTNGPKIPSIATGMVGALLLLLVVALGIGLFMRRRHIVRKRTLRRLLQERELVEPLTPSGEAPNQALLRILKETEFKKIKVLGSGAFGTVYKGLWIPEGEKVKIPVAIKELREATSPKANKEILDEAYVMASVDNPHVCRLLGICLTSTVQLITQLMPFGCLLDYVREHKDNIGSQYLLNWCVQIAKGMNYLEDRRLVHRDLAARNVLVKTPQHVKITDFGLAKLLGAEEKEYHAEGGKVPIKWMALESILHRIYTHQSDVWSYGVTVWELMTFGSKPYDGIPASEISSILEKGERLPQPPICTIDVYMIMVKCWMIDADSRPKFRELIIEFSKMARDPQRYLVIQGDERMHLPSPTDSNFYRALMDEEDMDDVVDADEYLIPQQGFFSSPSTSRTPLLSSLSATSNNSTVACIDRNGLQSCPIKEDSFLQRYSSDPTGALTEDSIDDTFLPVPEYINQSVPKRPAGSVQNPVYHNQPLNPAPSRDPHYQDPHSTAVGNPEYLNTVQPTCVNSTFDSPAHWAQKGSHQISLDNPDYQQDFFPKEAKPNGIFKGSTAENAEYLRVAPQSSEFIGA
# Torsin-1A-interacting protein 1 (Homo sapiens), sequence (Q5JTV8 whole entry, looked up): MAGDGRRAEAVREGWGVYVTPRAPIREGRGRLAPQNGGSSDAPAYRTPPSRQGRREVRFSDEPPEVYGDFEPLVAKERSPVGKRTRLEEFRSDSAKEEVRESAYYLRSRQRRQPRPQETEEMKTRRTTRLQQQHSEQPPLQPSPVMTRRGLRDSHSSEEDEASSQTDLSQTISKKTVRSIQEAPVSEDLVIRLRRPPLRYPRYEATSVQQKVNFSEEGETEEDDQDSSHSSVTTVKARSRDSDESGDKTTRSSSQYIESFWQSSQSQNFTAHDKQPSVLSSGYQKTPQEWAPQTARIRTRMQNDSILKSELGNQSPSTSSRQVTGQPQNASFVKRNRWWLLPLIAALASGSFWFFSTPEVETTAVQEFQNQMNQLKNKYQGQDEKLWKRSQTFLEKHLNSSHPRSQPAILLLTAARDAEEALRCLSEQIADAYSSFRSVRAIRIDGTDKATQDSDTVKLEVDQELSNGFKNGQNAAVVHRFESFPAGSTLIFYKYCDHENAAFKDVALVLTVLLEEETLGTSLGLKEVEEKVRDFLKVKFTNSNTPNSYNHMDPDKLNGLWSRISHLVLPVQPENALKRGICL
# Follistatin-related protein 3 (Homo sapiens), sequence (O95633 whole entry, looked up): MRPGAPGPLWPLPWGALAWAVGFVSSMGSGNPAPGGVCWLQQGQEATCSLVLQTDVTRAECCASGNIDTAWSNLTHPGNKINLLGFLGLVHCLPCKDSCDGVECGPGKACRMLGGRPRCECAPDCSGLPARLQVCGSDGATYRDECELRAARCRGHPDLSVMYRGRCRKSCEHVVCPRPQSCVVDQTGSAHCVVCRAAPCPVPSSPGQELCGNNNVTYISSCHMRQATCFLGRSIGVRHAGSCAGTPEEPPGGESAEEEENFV
# Dickkopf-related protein 1 (Homo sapiens), sequence (O94907 whole entry, looked up): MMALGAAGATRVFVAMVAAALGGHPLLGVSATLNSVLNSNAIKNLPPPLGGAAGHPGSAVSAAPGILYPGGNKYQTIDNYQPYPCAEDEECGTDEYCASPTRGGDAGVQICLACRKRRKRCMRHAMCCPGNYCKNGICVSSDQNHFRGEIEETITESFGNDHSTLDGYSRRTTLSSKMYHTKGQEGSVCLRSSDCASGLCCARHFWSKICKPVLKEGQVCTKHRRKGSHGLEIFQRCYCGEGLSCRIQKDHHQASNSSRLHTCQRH
SMILES,composite z-score [1],composite z-score [2],composite z-score [3],z-score [4],composite z-score [5],composite z-score [6],composite z-score [7],composite z-score [8],composite z-score [9],composite z-score [10],composite z-score [11],z-score [12],composite z-score [13],composite z-score [14],composite z-score [15],composite z-score [16],composite z-score [17],composite z-score [18],composite z-score [19],composite z-score [20]
C[N+](C)(C)CCCCCCNC(=O)[C@@H]1C[C@@H]2C(=O)NCC(=O)N2[C@@H]1c1ccc(O)cc1,1.43,-0.171,0.135,0.605 (inactive),0.963,0.657,0.0357,1.39,1.19,0.277,1.33,1.33,0.549,0.334,-0.431,-0.124,-0.244,-0.196,1.03,1.9
COc1ccc(C(=O)Nc2ccc(CN3C(=O)[C@@]4(O[C@@H](CC(=O)N5Cc6ccccc6C[C@H]5CO)[C@H]([Si](C)(C)c5ccc(OC)cc5)[C@H]4C)c4ccccc43)cc2)cc1,1.33,-0.351,-0.342,-1.29 (inactive),1.01,0.81,1.05,1.19,0.628,0.673,1.1,-3.84,0.804,0.0063,-0.613,-0.119,0.0121,-0.24,1.21,1.3
COCCCNC(=O)[C@@]1(Cc2ccccc2N=[N+]=[N-])N=C(c2ccc(OCCCO)cc2)O[C@H]1c1ccccc1CN=[N+]=[N-],0.953,1.19,1.18,-0.456 (inactive),1.43,1.21,0.0402,0.511,-0.338,1.21,1.44,-2.86,0.0627,0.941,0.0507,0.0676,0.551,1.47,1.54,1.71
O=C1C2C=CC(C(O)c3ccccn3)N(Nc3ccccc3)C2C(=O)N1c1ccccc1 (stereo not given),0.687,0.264,0.5,0.383 (inactive),-0.191,-0.326,-0.441,-0.656,-0.341,0.826,0.132,0.819,-0.136,0.167,-0.0451,-0.0758,-0.291,0.0373,0.529,0.31
C=CCNC(=O)[C@H]1[C@@H]2C(=O)O[C@@H](c3ccccc3)[C@@H](c3ccccc3)N2[C@@H](c2ccc(OCCO)cc2)[C@]12C(=O)N(C(=O)OCCOC)c1ccc(C#CC3=CCCCC3)cc12,1.39,0.0825,-0.0093,-1.98 (inactive),1.17,1.31,0.475,1.11,0.522,0.373,-0.192,-1.94,0.652,1.28,0.171,0.0243,0.0141,-0.038,2.23,2.5
COc1ccc(CCNC(=O)[C@@H]2c3ccccc3C(=O)N(Cc3ccccc3)[C@H]2c2ccc(CO)cc2)cc1,1.23,-0.0548,0.693,-0.575 (inactive),0.847,0.432,-0.25,0.84,-0.0051,0.309,1.43,-1.17,0.117,-0.0056,-0.904,-0.0512,-0.0813,-0.293,1.15,0.36
